# Measurements from PubChem BioAssay (NCATS).
# Results filed as inconclusive are left out. Values without a mark were called inactive. The source made the active and inactive calls. The call rests on the fitted dose curve; in most records, active means well fitted cell-killing curve with a large enough effect; inconclusive means small, poorly fitted or top-dose-only effect; inactive means no such curve, though single readings can be large or run the other way.
# Assay: qHTS of pediatric cancer cell lines to identify multiple opportunities for drug repurposing: Primary screen for Rh30 cells (AID 1347107); further: nearly all actives have a fitted effect of over 75% in size
# Settings: Rh30 rhabdomyosarcoma viability, CellTiter-Glo luminescence, 48 h; series mostly up to 46 µM; activity change, negative = cytotoxic: at the top concentration
# How it was run: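 Cells (500-1,000/well) rested 5 h, then received compounds for 48 h; metabolically active cells were measured by CellTiter-Glo luminescence. Final concentrations spanned up to 46 µM (MIPE, 11-point) or 0.59 nM-46 µM (NPC, 8-point) in primary screens, 11-point in follow-ups.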
# On the % scale 0 is the no-effect control and ±100 the full control effect; potency means the concentration at half of the fitted maximal effect.
SMILES,"activity change, negative = cytotoxic [%]",Potency
COc1cc2c(cc1O)CCC1C2CC[C@@]2(C)C1CC[C@@H]2O (some centres undefined),4.02,–
C=Cc1c(C)c2cc3nc(cc4[nH]c(cc5nc(cc1[nH]2)C(C)=C5CCC(=O)O)c(CCC(=O)OC)c4C)[C@@]1(C)C3=CC=C(C(=O)OC)[C@H]1C(=O)OC,-5.02,–
CCc1ccc(C(=O)Nc2cc(CN3CCN(C)CC3)cc(C(F)(F)F)c2)cc1C#Cc1cnc2ccnn2c1,–,14.8 µM (active)
CC(=O)N[C@@H]1[C@H](O[C@@H]2c3ccc(c(Cl)c3)Oc3cc4cc(c3O[C@H]3O[C@H](CO)[C@@H](O)[C@H](O)[C@H]3NC(=O)CCCCCCCC(C)C)Oc3ccc(cc3Cl)C[C@H]3NC(=O)[C@H](N)c5ccc(O)c(c5)Oc5cc(O)cc(c5)[C@H](NC3=O)C(=O)N[C@H]4C(=O)N[C@H]3C(=O)N[C@@H]2C(=O)N[C@@H](C(=O)O)c2cc(O)cc(O[C@H]4O[C@H](CO)[C@@H](O)[C@H](O)[C@H]4O)c2-c2cc3ccc2O)O[C@H](CO)[C@@H](O)[C@@H]1O,26,–
COc1cc2ncnc(Nc3cccc(Br)c3)c2cc1OC,-8.31,–
N[C@H]1CN(c2c(F)cc3c(=O)c(C(=O)O)cn(C4C[C@@H]4F)c3c2Cl)CC12CC2 (some centres undefined),3.64,–
COc1cc(OC)cc(-c2ccc3ncc4ccc(=O)n(-c5ccc(N6CCNCC6)c(C(F)(F)F)c5)c4c3c2)c1,–,16.6 µM (active)
CN(N=O)C(=O)N[C@H]1C(O)OC(CO)[C@@H](O)[C@H]1O (some centres undefined),3.99,–
COc1cc(N2CCC(C(N)=O)CC2)ccc1Nc1nc(N)c(Cl)c(Nc2ccccc2S(=O)(=O)C(C)C)n1,-26.8,–
